Assay results as given in PubChem BioAssay AID589 (National Center for Advancing Translational Sciences (NCATS), 2007).
Among all 59,000 compounds or so, about 6,200 (11%) were called active. Inconclusive results (about 9%) are left out. Rule as the data show it: active = max dye-equivalent concentration above about 10 nM; inconclusive = mostly about 1.1 nM to 9.6 nM; inactive = weaker than that. The entries come from a sample that favours actives as a whole.

experiment: qHTS Assay for Spectroscopic Profiling in 4-MU Spectral Region; details: compound autofluorescence, 340/450 nm, 4-MU equivalents; stronger effect = higher value
In short: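 Compounds in 100 mM Tris, pH 8.0, incubated 15 min at room temperature, then fluorescence read at 340 nm excitation/450 nm emission. Signal converted to 4-MU dye-equivalent concentration using an on-plate six-point 4-MU standard curve.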

Max dye-equivalent concentration, active:
Cc1nc2cnc(N3CCN(C)CC3)nc2n(C[C@H]2CCCO2)c1=O 48 nM
COC(=O)COc1ccc2oc(=O)cc(C)c2c1 25 nM
COc1ccc2c(CC(=O)Nc3nnc(C4CC4)s3)coc2c1 11 nM
O=C(c1ccc2c(c1)OCCO2)C1CCN(S(=O)(=O)c2cccc(F)c2)CC1 12 nM
CCOc1ccc(CCNC(=O)C2CCN(c3ccc(N4CCOCC4)nn3)CC2)cc1OCC 410 nM
Cc1nc(NCCN)c(C#N)c2c1COC(C)(C)C2 13 nM
CCOC(=O)N1CCN(C(=O)C2CCN(c3ncnc4c3sc3cccc(F)c34)CC2)CC1 18 nM
CC[C@@H]1Cc2cc(O)ccc2C2=C1c1ccc(O)cc1C[C@H]2CC 270 nM
Cn1c(=O)n(C)c2cc(CNc3ccc(N4CCOCC4)c(C(=O)O)c3)ccc21 18 nM
NS(=O)(=O)c1cc2c(cc1Cl)NC(C(Cl)Cl)NS2(=O)=O (configuration not stated) 6500 nM
COc1cc(OC)cc(C(=O)Nc2ccc(-c3nc4ccccc4o3)c(O)c2)c1 330 nM
CCC(=O)Nc1ccc(C(=O)Nc2ccc3c(c2)C(=O)N(CC2CCCO2)C3=O)cc1 (configuration not stated) 120 nM
CC(=O)Oc1ccc2c(C)c(CC(C)O)c(=O)oc2c1 (configuration not stated) 15000 nM

Max dye-equivalent concentration, inactive:
COc1ccc(CN2C(=O)CN=C2Nc2ccc(C)cc2C)cc1
CC(c1ccco1)N(C(=O)c1ccc(S(=O)(=O)N2CCCCC2)cc1)c1ccccn1 (configuration not stated)
COC(=O)C(C)N(C#N)c1nc(C)nc(C)n1 (configuration not stated)
c1cncc(-c2nc(N3CCNCC3)c3ccccc3n2)c1
O=C(Nc1ccccc1-c1nnn(CC(=O)N2CCN(c3ccccc3)CC2)n1)c1cccs1
COc1cccc(Nc2ncc3ncc(=O)n(C4CC4)c3n2)c1
CCN(CC)c1ccc(C(=O)OCC(=O)c2ccco2)cc1
O=C(OC(C(=O)NC1CCCC1)c1ccc(F)cc1)c1ccno1 (configuration not stated)
Cc1ccc(C(c2nnnn2C(C)(C)C)N2CCc3ccccc3C2)cc1 (configuration not stated)
CC(=O)OC(C(=O)NC1CCCCC1)c1ccccc1 (configuration not stated)
CC(c1nnc(SCC(=O)Nc2sccc2C#N)n1-c1ccc(Cl)cc1)N(C)C (configuration not stated)
Cc1noc(C)c1S(=O)(=O)Nc1ccc(C(=O)O)cc1
COc1cc(OC)cc(-c2nc3nc(C)c(CCC(=O)NCc4ccco4)c(C)n3n2)c1
CCCCn1c(SCC(=O)NCCc2ccc(OC)c(OC)c2)nc2c1c(=O)n(C)c(=O)n2C
CCC[C@H]1C(=O)N2C(N(C)C)=Nc3ccc(C)cc3N2C1=O
CCCS(=O)(=O)N1CCC(C(=O)NCCc2ccc(OC)c(OC)c2)CC1
CCc1nnc(NC(=O)c2c(O)c3c([nH]c2=O)CCCC3)s1
Cc1cc(C)c(NC(=O)CS(=O)CC(=O)Nc2cccnc2)c(C)c1 (configuration not stated)
CCOc1cc(CO)ccc1OCC(=O)N1CCCCC1
CCCSc1nc2c(c(=O)[nH]c(=O)n2C)n1CCc1ccccc1
CS(=O)(=O)N1CCC2(CC1)CN(Cc1cc(C(F)(F)F)cc(C(F)(F)F)c1)C2
c1csc(CN2CCN(Cc3cccs3)C2c2cccs2)c1
COc1cccc(NC(=O)Cn2cnc3sc(C)c(S(=O)(=O)N4CCN(C)CC4)c3c2=O)c1
O=C(c1cccs1)N1CCCC(c2nc(-c3ccc(F)cc3)no2)C1 (configuration not stated)
COc1cc(OC)c(C(=O)NC2CC(C)(C)NC(C)(C)C2)cc1OC
CCN(Cc1nc2ccccc2c(=O)[nH]1)Cc1cc(=O)oc2cc(C)c(C)cc12
Cc1ccc(-c2noc(CN3CCN(Cc4ccccc4)CC3)n2)cc1
COc1ccc(-c2nc(-c3ccccc3)no2)c(OC)c1
CC(=O)c1ccc(-n2nnnc2SCC(=O)N2CCN(C(=O)c3ccco3)CC2)cc1
CCOc1ccc(NC(=O)Nc2ccc(N(C)C(C)=O)cc2)cc1
O=C(Nc1c2c(nn1-c1ccc(F)cc1)CS(=O)C2)C12CC3CC(CC(C3)C1)C2 (configuration not stated)
CC(C(=O)Nc1ccccc1-c1ccccc1)N1CCOCC1 (configuration not stated)
COC(=O)c1ccccc1NC(=O)C1CCN(S(=O)(=O)c2cc(OC)ccc2OC)CC1
N#Cc1c(N)sc2c1CCN(C(=O)OCc1ccccc1)C2
CCOC(=O)C(C(=O)OCC)C(C#N)c1ccccc1 (configuration not stated)
CCOC(=O)c1sc(NC(=O)CSc2nnc(-c3ccco3)o2)c(C(=O)OCC)c1C
COc1ncnc2c1N=C1CC(C)(C)CC(N)=C1S2
C=CCn1c(C)cc(C(=O)CN2C(=O)c3ccccc3C2=O)c1C
O=C(CCc1ccccc1)Nc1cccc(-c2nnc(-c3ccco3)o2)c1
O=C1CC(c2ccccc2)C(=O)N1c1cccc(O)c1 (configuration not stated)
O=C(NC(=O)c1ccc(Cl)c(Cl)c1)OC1CCS(=O)(=O)C1 (configuration not stated)
CCc1nnc(NC(=O)CSc2nnc(Cc3ccccc3)n2-c2ccc(OC)cc2)s1
CN(C(=O)COc1ccccc1)c1nnc(-c2ccncc2)s1
O=C(O)Cc1ccc(NC(=O)c2cccs2)cc1
C[C@H](CCC(=O)NCC(=O)O)[C@H]1CC[C@H]2[C@H]3[C@@H](C[C@@H](O)[C@]12C)[C@]1(C)CC[C@H](O)C[C@@H]1C[C@@H]3O
CSc1sc(C)cc1C1C(C#N)=C(N)N(c2cccnc2)C2=C1C(=O)CCC2 (configuration not stated)
CC(=O)NC1=NC(=O)CS1
Cn1c(SCC(=O)OC2CCCCC2)nnc1-c1ccc(S(=O)(=O)N2CCCC2)cc1
FC(F)(F)c1ccccc1-c1nc(-n2ccnc2)c2ccccc2n1
Cc1cccc(CNc2cc(-c3ccccc3Cl)ncn2)c1
O=C(NCCN1CCOCC1)c1c(F)c(F)c(F)c(F)c1F
CSc1nc(N)c(C#N)c(-c2ccccc2Cl)c1C#N
O=C(CSc1nnc(-c2cnccn2)n1Cc1ccco1)c1ccc(Cl)c(Cl)c1
COc1ccc(N(CC(=O)NC(C)(C)C)C(=O)c2ccco2)cc1
